Measured values published in PubChem BioAssay AID624430 (Broad Institute, 2012).
Results with a measured potency or affinity are listed apart. A number with no mark means an inactive call.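 The calls were made as follows: active = compound whose falling signal curve reaches half its effect at no more than twice the top valid dose; inconclusive = flat curve with 30 to 70% inhibition, or poor fit; inactive = the rest.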

assay: TRPM1 promoter luciferase reporter signal decrease, dose response, MITF inhibitor project, cell-based, SK-MEL-5, dry powder, set 8 (AID 624430); conditions: SK-MEL-5 TRPM1 promoter luciferase reporter, 24 h; series mostly up to 35 µM; activity change, negative = inhibition: at the top concentration

SMILES	activity change, negative = inhibition [%]
COc1ccc(NC2=CC(=O)c3ccccc3C2=O)cc1	-70.2
O=C1C=C(NCc2ccccc2)C(=O)c2ccccc21	3.45
O=C1C=C(Nc2ccc3ccccc3c2)C(=O)c2ccccc21	-25.7
O=C1C=C(Nc2ccc(F)cc2)C(=O)c2ccccc21	12.9
O=C1C=C(NC2CCCCC2)C(=O)c2ccccc21	40.2
CC1=C(N)C(=O)c2ccccc2C1=O	27.8
Cc1ccc(NC2=CC(=O)c3ccccc3C2=O)cc1C	-73.2
